Calls of active or inactive are those of the source. How the source made its calls: active means hit-call score of the fitted dose curve at least 0.9, where 1 is the maximum; inactive means score below 0.9.
What was measured:
[1] = read-out: Cytochrome P450 (CYP1A1), CYP1A1 (gene 1543); assay: LTEA_HepaRG_CYP1A1: Life Technologies and Expression Analysis (LTEA) Assay for Cytochrome P450 (CYP1A1) using HepaRG (AID 2283454); conditions: mRNA level, 48 h; actives raise or lower the signal
In short: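 HepaRG, 48 h post-plating switched to serum-free induction medium; 8-pt conc-response (top 100 uM, half-log, 0.5% DMSO), duplicates, 48 h. Lysis in RLT, TaqMan qRT-PCR for CYP1A1; gain or loss vs DMSO.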

[2] = read-out: CFLAR gene, CFLAR (gene 8837); assay: LTEA_HepaRG_CFLAR: Life Technologies and Expression Analysis (LTEA) Assay for CFLAR gene using HepaRG (AID 2283455); conditions: mRNA level, 48 h; actives raise or lower the signal
In short: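 Differentiated HepaRG cells in serum-free induction medium were exposed 48 h in duplicate to eight half-log concentrations up to 100 uM in 0.5% DMSO; mRNA measured by TaqMan qRT-PCR, normalized to ACTB, GAPDH, POLR2A; bidirectional fitting versus DMSO.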

[3] = read-out: Forkhead box O1 (FOXO1), FOXO1 (gene 2308); assay: LTEA_HepaRG_FOXO1: Life Technologies and Expression Analysis (LTEA) Assay for Forkhead box O1 (FOXO1) using HepaRG (AID 2283456); conditions: mRNA level, 48 h; actives raise or lower the signal
In short: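 Differentiated HepaRG cells, in serum-free induction medium with 0.5% DMSO, exposed 48 h in duplicate to 8-point half-log series from 100 uM. FOXO1 mRNA measured by TaqMan qRT-PCR, normalized to ACTB, GAPDH, POLR2A; bidirectional fit versus DMSO.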

[4] = read-out: growth arrest and DNA damage 45 (GADD45A), GADD45A (gene 1647); assay: LTEA_HepaRG_GADD45A: Life Technologies and Expression Analysis (LTEA) Assay for growth arrest and DNA damage 45 (GADD45A) using HepaRG (AID 2283458); conditions: mRNA level, 48 h; actives raise or lower the signal
In short: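 Differentiated HepaRG cells were exposed in duplicate for 48 h in serum-free induction medium to 8-point half-log concentrations up to 100 uM in 0.5% DMSO. GADD45A mRNA was measured by TaqMan qRT-PCR, normalized to ACTB, GAPDH and POLR2A, with bidirectional fitting versus DMSO.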

[5] = read-out: Forkhead box O3 (FOXO3), FOXO3 (gene 2309); assay: LTEA_HepaRG_FOXO3: Life Technologies and Expression Analysis (LTEA) Assay for Forkhead box O3 (FOXO3) using HepaRG (AID 2283459); conditions: mRNA level, 48 h; actives raise or lower the signal
In short: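 Differentiated human HepaRG cells, 48 h post-plating, exposed in duplicate for 48 h in serum-free induction medium; 8-point half-log series from 100 uM in 0.5% DMSO. FOXO3 mRNA by TaqMan qRT-PCR, normalized to ACTB/GAPDH/POLR2A; bidirectional fit versus DMSO.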

[6] = read-out: ABC Transporter (ABCB1), ABCB1 (gene 5243); assay: LTEA_HepaRG_ABCB1: Life Technologies and Expression Analysis (LTEA) Assay for ABC Transporter (ABCB1) using HepaRG (AID 2283460); conditions: mRNA level, 48 h; actives raise or lower the signal
In short: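 HepaRG cells exposed in duplicate for 48 h in serum-free induction medium to eight half-log concentrations up to 100 uM in 0.5% DMSO. ABCB1 mRNA quantified by qRT-PCR, normalised to ACTB, GAPDH and POLR2A; fitted bidirectionally versus DMSO.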

[7] = read-out: growth arrest and DNA damage 45 (GADD45B), GADD45B (gene 4616); assay: LTEA_HepaRG_GADD45B: Life Technologies and Expression Analysis (LTEA) Assay for growth arrest and DNA damage 45 (GADD45B) using HepaRG (AID 2283461); conditions: mRNA level, 48 h; actives raise or lower the signal
In short: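 HepaRG, ~100,000 cells/well, 48 h plating; serum-free induction medium; cpd 100 uM top, half-log x8, 0.5% DMSO, duplicate, 48 h; lysis in RLT, RNA isolation, qRT-PCR; norm ACTB/GAPDH/POLR2A; bidirectional fit vs DMSO.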

[8] = read-out: ABC Transporter (ABCC3), ABCC3 (gene 8714); assay: LTEA_HepaRG_ABCC3: Life Technologies and Expression Analysis (LTEA) Assay for ABC Transporter (ABCC3) using HepaRG (AID 2283462); conditions: mRNA level, 48 h; actives raise or lower the signal
In short: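 Human HepaRG, 48 h dosing, 8-pt half-log series from 100 uM, 0.5% DMSO vehicle, duplicates. ABCC3 mRNA by TaqMan qRT-PCR, housekeeping-normalized; bidirectional curve fit vs DMSO.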

[9] = read-out: ABC Transporter (ABCB11), ABCB11 (gene 8647); assay: LTEA_HepaRG_ABCB11: Life Technologies and Expression Analysis (LTEA) Assay for ABC Transporter (ABCB11) using HepaRG (AID 2283463); conditions: mRNA level, 48 h; actives raise or lower the signal
In short: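 Differentiated human HepaRG cells in serum-free induction medium, dosed in duplicate for 48 h. Eight-point half-log series from 100 uM in 0.5% DMSO; ABCB11 mRNA by qRT-PCR, normalized to ACTB, GAPDH, POLR2A, fitted bidirectionally versus DMSO.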

[10] = CEETOX_H295R_TESTO: CeeTox H295R High-throughput Steroidogenesis Assay for Testosterone (TESTO) (AID 2283457); conditions: actives raise or lower the signal
Method: CEETOX_H295R is a cell-based, multiplexed-readout assay that uses H295R, a human adrenal gland cell line, with measurements taken at 48 hours after chemical dosing in a 96-well plate.CEETOX_H295R_TESTO is one of 23 assay component(s) measured or calculated from the CEETOX_H295R assay. It is designed to make measurements of hormone induction, a form of inducible reporter, as detected with […] by HPLC-MS-MS technology.Data from the assay component CEETOX_H295R_TESTO was analyzed into 1 assay endpoint. This assay endpoint, CEETOX_H295R_TESTO, was analyzed with bidirectional fitting relative to DMSO as the negative control and baseline of activity. Using a type of inducible reporter, gain or loss-of-signal activity using HPLC-MS-MS was used to understand synthesis of Testosterone in H295R cell line at 48hr of chemical exposure. To generalize the intended target to other relatable targets, this assay endpoint is annotated to the steroid hormone intended target family, where the subfamily is androgens.
Cell culture and media preparation procedures were conducted in accordance with OECD Test No. 456 guidelines, with minor modifications. H295R cells (ATCC CRL-2128) were expanded for 5 passages and frozen in batches in liquid nitrogen. Prior to the steroidogenesis assay, H295R cells were thawed and passed at least 4 times. The maximum passage was 10. Cells were maintained in a 1:1 mixture of DMEM/F12 supplemented with 5ml/L ITS+ Premix (BD Bioscience) and 12.5 ml/L Nu-Serum (BD Bioscience). After seeding cells into 96-well plates at 50-60% confluency, cells were allowed to adhere overnight. […] Test chemicals were incubated for 48 hours, then the medium was removed and split into 2 vials containing approximately 75uL each, and stored at -80 C prior to hormone analysis. For steroid quantification, media samples were shipped to OpAns, LLC (Durham, NC) on dry ice, and samples were thawed to room temperature prior to liquid-liquid extraction. Steroid hormones were extracted from media samples using methyl tertbutyl ether (MTBE). An extra derivatization with dansyl chloride was included for estrogen (estrone and estradiol) detection only. Steroid hormones were separated by HPLC, eluted using a reverse phase C18 gradient with electrospray positive ionization, followed by quantification by tandem mass spectrometry (MS/MS). Data were acquired on a MassHunter Workstation Acquisition version B03.01 (Agilent Technologies, Inc.) and processed using MassHunter Quantitative Analysis for QQQ. Accuracy was determined for each hormone analyte from 3 standards to determine upper and lower limits of quantification (ULOQ and LLOQ, respectively) using a 7-point standard curve. Precision and accuracy of the extraction and quantification methods were calculated as the percent relative standard deviation (%RSD) of the spiked standards and percent spiked standard recovered, respectively. […] Test medium was removed following chemical exposure, and cell viability was evaluated in the same wells by MTT. […] Absorbance was read at 570 and 650nm using a Packard Fusion microplate reader. Background correction of absorbance units was used to determine percent change relative to controls. […] When a test chemical reduced cell viability to 20% - 70%, the test chemical was diluted 10-fold and re-evaluated, but if cell viability was <20%, then the test chemical was diluted 100-fold and re-evaluated. […]

Measured: AC50

O=C(NO)C1(NS(=O)(=O)c2ccc(Oc3ccc(F)cc3)cc2)CCOCC1
active: [8] 80.1 µM | [9] 82.8 µM
not listed: [10]
inactive: all other assays above

OCc1c[nH]c2ccccc12
inactive: [10]

NC(=O)N1c2ccccc2C=Cc2ccccc21
not listed: [10]
inactive: all other assays above

OCC(CO)(CO)CO
not listed: [10]
inactive: all other assays above

CCCC(CCC)C(=O)O
active: [1] 64.3 µM
not listed: [10]
inactive: all other assays above

OC[C@H]1O[C@@H]2O[C@H]3[C@H](O)[C@@H](O)[C@@H](O[C@H]4[C@H](O)[C@@H](O)[C@@H](O[C@H]5[C@H](O)[C@@H](O)[C@@H](O[C@H]6[C@H](O)[C@@H](O)[C@@H](O[C@H]7[C@H](O)[C@@H](O)[C@@H](O[C@H]1[C@H](O)[C@H]2O)O[C@@H]7CO)O[C@@H]6CO)O[C@@H]5CO)O[C@@H]4CO)O[C@@H]3CO
active: [1] 26.2 µM
not listed: [10]
inactive: all other assays above

CCc1cccc(CC)c1N
active: [1] 50 µM
not listed: [10]
inactive: all other assays above

CCCCCOC(C)=O
not listed: [10]
inactive: all other assays above

OCCNCCO
active: [9] 60.5 µM
not listed: [10]
inactive: all other assays above

O=C(O)[C@H](O)[C@@H](O)C(=O)O
not listed: [1] | [10]
inactive: all other assays above

O=C(O)c1ccc2c(c1)nc(C(=O)NC1CCN(C3CC3)CC1)n2Cc1cc(-c2ccc(Cl)s2)on1
active: [1] 12 µM
not listed: [10]
inactive: all other assays above

CC(=O)c1ccccc1
active: [1] 76.7 µM
not listed: [10]
inactive: all other assays above

CCCOc1ccc(S(=O)(=O)N2CCN(CC)CC2)cc1-c1nc2c(CC)n(Cc3ccccn3)nc2c(=O)[nH]1
active: [1] 59.8 µM | [6] 2.87 µM | [9] 27.7 µM
not listed: [10]
inactive: all other assays above

Cc1ccc(S(=O)(=O)NC(=O)NN2CCCCCC2)cc1
active: [6] 20.1 µM
not listed: [1] | [10]
inactive: all other assays above

CCCCCCCCCCCCCCCCOS(=O)(=O)O
active: [1] 14.9 µM | [9] 41.1 µM
not listed: [10]
inactive: all other assays above

CCOC(N)=O
active: [1] 50 µM
not listed: [10]
inactive: all other assays above

c1ccc2ncccc2c1
active: [1] 83.2 µM
not listed: [10]
inactive: all other assays above

NC(=O)N(O)[C@@H]1COc2cc(OCc3ccccc3)ccc21
active: [1] 40.2 µM
not listed: [10]
inactive: all other assays above
